# Measurements from PubChem BioAssay (NCI).
# Compounds without any hit were thinned out: in the full panel of roughly 83,000, 20% have a hit.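 Interpretation: 100, growth as untreated; towards 0, rising growth inhibition; 0, no net growth; 0 to -100, cell death. Compounds scoring below 10 were considered active.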 Activity calls are given as the source filed them.
# Test system: HCC-2998 colon
# Test: NCI-60 one-dose screen, 48 h (100 = growth as untreated, 0 = no growth, -100 = all killed)
# Conditions: 10 µM unless noted
row,Structure (SMILES),growth
1,COc1cccc(C(=O)Nc2cccc(C#Cc3cccc4[nH]nc(N)c34)c2)c1,45.9% (inactive)
2,CC1(C)[C@@H](O)CC[C@]2(C)[C@H]3CC[C@@H]4[C@H]5[C@H](C(=O)/C=C\c6ccncc6)CC[C@]5(O)CC[C@@]4(C)[C@]3(C)CC[C@@H]12,77.9% (inactive)
3,N#Cc1cccc(CN2CCc3ncn(Cc4ccc(Cl)cc4)c(=O)c3C2)c1,13.9% (inactive)
4,CCNC(=O)N1CCc2cc(OC)c(OCCc3ccc(OC)cc3)cc2C1c1ccc([N+](=O)[O-])cc1C (configuration not stated),14.5% (inactive)

# Test system: KM12 colon
# Test: as above
# Conditions: 10 µM unless noted
row,Structure (SMILES),growth
1,O=C(CN1CCN(c2cc(=O)n(-c3ccccc3)c3ccccc23)CC1)Nc1nc(-c2ccccc2)cs1,63% (inactive)
2,Cc1ccc(NC(=O)c2ccc(CN3CCOCC3)c(C(F)(F)F)c2)cc1Oc1ccc(-c2[nH]nc3ncnc(N)c23)cc1,25.4% (inactive)
3,Cc1ccc(NC(=O)CNc2cc(C(N)=O)cc(F)c2C)c(Cl)c1,99.1% (inactive)
4,COc1cc(C2N=C(NNc3ccccc3)NC(C)=C2C(C)=O)ccc1O (configuration not stated),95.6% (inactive)
5,CNc1ncc2cc(-c3ccc(-c4ncccc4F)cc3Cl)c(=O)n(CC3OCC(N)CO3)c2n1 (configuration not stated),95.7% (inactive)
6,Nc1cc(-c2c[nH]c3ccc(Br)cc23)nc2cc(-c3c[nH]c4ccc(Br)cc34)nn12,-23.2% (active)
7,Cc1cc2ncc(-c3cc4ccccc4c(N4CCN(C)CC4)n3)nc2cc1C,-3.53% (active)
8,O=C(NCCn1ccnc1)c1ccc(-c2nc3ccc4[nH]ncc4c3c3c2CCCC3)cc1,26% (inactive)
9,N#C/C(=C\c1ccc(-c2ccc(Cl)cc2Cl)o1)c1ccc(F)cc1,94.2% (inactive)
10,COc1cc(Nc2c(C#N)cnn3cc(-c4cnn(CC(C)(C)O)c4)cc23)ccc1Cl,19.1% (inactive)
11,C=C(C=O)[C@@H]1CC[C@]2(CO)CC[C@]3(C)[C@H](CC[C@@H]4[C@@]5(C)CCCNC(C)(C)[C@@H]5CC[C@]43C)[C@@H]12,1.61% (active)
12,CC/C(=C/c1cc(OC)ccc1O)c1ccc2cc(OC)ccc2[o+]1,46.1% (inactive)
13,COc1c(N2CC3CCCNC3C2)c(F)cc2c(=O)c(C(=O)N/N=C/c3ccc4c(c3)OCO4)cn(C3CC3)c12 (configuration not stated),88% (inactive)
14,COc1cccc2cc(-c3cc4ccccc4[nH]3)/c(=N\NC(=O)c3ccc(Cl)cc3)oc12,28.2% (inactive)
15,C=CC(=O)N1CCC=C(c2cc3c(N[C@H](C)c4ccccc4)ncnc3[nH]2)C1,90.5% (inactive)
16,O=C(CSc1nc2ccccc2c(=O)n1-c1ccccc1)Nc1cccc(C(=O)/C=C/c2ccccc2)c1,87.5% (inactive)
17,c1cn2c(ccc3nc(-c4cn[nH]c4)c4c(c32)CCCC4)n1,74.9% (inactive)
18,O=S(=O)(NCCCNc1nccc(-n2cnc3ccccc32)n1)c1ccc(C(F)(F)F)cc1,79.8% (inactive)
19,COc1ccc(-c2cc(-c3ccc(Cl)cc3)c(C#N)c(=O)n2Cc2ccc(C(=O)O)cc2)cc1,43.2% (inactive)

row,Structure (SMILES),growth
1,COc1cc2c(cc1OC)C(Sc1ccc(C)cc1)c1c(nc(N)c(C#N)c1N)O2 (configuration not stated),-52.5% (active)
2,CCc1nn2c(C)cc(C)nc2c1Cc1ccc(/C=C/CN2CCN(CCOCCOCCN3CCN(C/C=C/c4ccc(Cc5c(CC)nn6c(C)cc(C)nc56)cc4)CC3)CC2)cc1,35.2% (inactive)
3,Cc1noc(C)c1CSc1nc2ccccc2n1-c1ccccc1,101% (inactive)
4,COc1cccc2c1CN(C(=O)c1ccc(O)c(C(=O)N3Cc4ccc(OCCC[P+](c5ccccc5)(c5ccccc5)c5ccccc5)cc4C3)c1)C2,44.4% (inactive)
5,COc1ccc2c(c1)Oc1nc(N)c(C#N)c(N)c1C2Sc1ccc(C)cc1 (configuration not stated),52.5% (inactive)
6,Nc1nc(-c2cccc([N+](=O)[O-])c2)c(N=Nc2cccc([N+](=O)[O-])c2)s1,48.2% (inactive)
7,Fc1ccc(-c2cc3nc(C(Cl)Cl)nc(-c4ccco4)n3n2)cc1,-24.5% (active)
8,CCN1CCN(Cc2ccc(C(=O)Nc3ccc(C)c(Oc4ccc(-c5[nH]nc6ncnc(N)c56)cc4)c3)cc2C(F)(F)F)CC1,21.2% (inactive)
9,Cc1ccc(-n2cc(/C=C/C(=O)c3ccc(O)cc3)c(-c3ccc(S(C)(=O)=O)cc3)n2)cc1,38.3% (inactive)
10,CCCn1cnc2c(c1=N)C(c1ccc(OC)cc1)c1sc3c(CC)cccc3c1O2 (configuration not stated),16.8% (inactive)
11,Cc1ccc(NC(=O)c2ccc(CN3CCN(C)CC3)cc2)cc1Oc1ccc(-c2[nH]nc3ncnc(N)c23)cc1,56.3% (inactive)
12,CC(=O)c1nnn(-c2c(C(=O)n3nc(C)cc3C)sc(=S)n2-c2ccccc2)c1C,104% (inactive)
13,O=S(=O)(NCCNc1nccc(-n2cnc3ccccc32)n1)c1ccc(C(F)(F)F)cc1,58.7% (inactive)
14,NC(N)=Nc1ccc(Oc2cccc(Nc3cccc(C(F)(F)F)c3)c2)cn1,-82.8% (active)
15,Nc1nc(-c2cccc([N+](=O)[O-])c2)c(N=Nc2ccc(Br)cc2)s1,15.4% (inactive)
16,COc1cccc(C(=O)Nc2cccc(C#Cc3cccc4[nH]nc(N)c34)c2)c1,12.6% (inactive)
17,CC1(C)[C@@H](O)CC[C@]2(C)[C@H]3CC[C@@H]4[C@H]5[C@H](C(=O)/C=C\c6ccncc6)CC[C@]5(O)CC[C@@]4(C)[C@]3(C)CC[C@@H]12,39.2% (inactive)
18,N#Cc1cccc(CN2CCc3ncn(Cc4ccc(Cl)cc4)c(=O)c3C2)c1,29.7% (inactive)
19,CCNC(=O)N1CCc2cc(OC)c(OCCc3ccc(OC)cc3)cc2C1c1ccc([N+](=O)[O-])cc1C (configuration not stated),18.6% (inactive)
